Measured values as given in the supplement of paper PMC12494721.
Structures can show the parent of a compound that is named as a salt.

Key:
Conditions in all cases: 20 µM; incubation time: 27 h, anaerobic, 37 °C;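 for the amine columns active = adjusted P below 0.05 in both replicates with a change the same way and a mean fold change under 0.8 or over 1.25; inactive = the rest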
[1] = test system: Clostridium sporogenes DSM 1664; assay: growth (OD595) fold change vs plate DMSO controls (fold change (ratio)); higher = more growth
Outline: (§1)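 Each value is the mean of 2 biological replicates, and fold changes above 1.5 were set to NA. The underlying readings were taken at 595 nm from shaken anaerobic mGAM cultures in 96-well plates after 27 h at 37 °C. They were blank-subtracted, corrected for compound background using 20 µM compound solutions in water, and converted to OD with a calibration factor of 5. Growth is the fold change relative to the median of the plate DMSO controls.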

Escherichia coli IAI1 [2] = assay: as above
Outline: as §1

[3] = test system: Klebsiella aerogenes DSM 30053; assay: as above
Outline: as §1

[4] = test system: Ruminococcus gnavus DSM 108212; assay: as above
Outline: as §1

[5] = test system: Klebsiella aerogenes DSM 30053; assay: fold change of Histamine concentration vs plate DMSO controls (fold change (ratio)); higher = more amine produced, active = hit call of the paper (significant change in both replicates, either direction)
Outline: (§2)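 Amines were quantified by LC–triple-quadrupole MS in dynamic MRM mode against external calibration curves, with drift correction within each batch. The samples were whole anaerobic mGAM cultures of four gut bacterial strains, grown for 27 h at 37 °C in 80 µL wells and extracted with cold acetonitrile/methanol with 0.1% formic acid, then centrifuged. Values are reported as fold change over DMSO controls on the same plate. The mean of 2 biological replicates is given.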

[6] = test system: Clostridium sporogenes DSM 1664; assay: fold change of Tryptamine concentration vs plate DMSO controls (fold change (ratio)); higher = more amine produced, active = hit call of the paper (significant change in both replicates, either direction)
Outline: as §2

[7] = test system: Ruminococcus gnavus DSM 108212; assay: as above
Outline: as §2

Escherichia coli IAI1 [8] = assay: fold change of Putrescine concentration vs plate DMSO controls (fold change (ratio)); higher = more amine produced, active = hit call of the paper (significant change in both replicates, either direction)
Outline: as §2

[9] = test system: Klebsiella aerogenes DSM 30053; assay: as above
Outline: as §2

Escherichia coli IAI1 [10] = assay: fold change of Cadaverine concentration vs plate DMSO controls (fold change (ratio)); higher = more amine produced, active = hit call of the paper (significant change in both replicates, either direction)
Outline: as §2

[11] = test system: Klebsiella aerogenes DSM 30053; assay: as above
Outline: as §2

[12] = test system: Ruminococcus gnavus DSM 108212; assay: fold change of 2-Phenylethylamine concentration vs plate DMSO controls (fold change (ratio)); higher = more amine produced, active = hit call of the paper (significant change in both replicates, either direction)
Outline: as §2

| SMILES | growth [1] | growth (Escherichia coli IAI1 [2]) | growth [3] | growth [4] | fold change of Histamine concentration [5] | fold change of Tryptamine concentration [6] | fold change of Tryptamine concentration [7] | fold change of Putrescine concentration (Escherichia coli IAI1 [8]) | fold change of Putrescine concentration [9] | fold change of Cadaverine concentration (Escherichia coli IAI1 [10]) | fold change of Cadaverine concentration [11] | fold change of 2-Phenylethylamine concentration [12] |
| --- | --- | --- | --- | --- | --- | --- | --- | --- | --- | --- | --- | --- |
| Cc1cc(C2CC2)nc(Nc2ccccc2)n1 | 0.944 | 1.01 | 0.977 | 0.987 | 1.04 (inactive) | 0.966 (inactive) | 0.968 (inactive) | 0.975 (inactive) | 0.972 (inactive) | 1.01 (inactive) | 0.99 (inactive) | 1.2 (inactive) |
| N[C@@H]1C[C@H]1c1ccccc1 [Tranylcypromine hydrochloride] | 1.05 | 0.992 | 1.03 | 1.02 | 1.1 (inactive) | 0.972 (inactive) | 0.964 (inactive) | 1.01 (inactive) | 1.03 (inactive) | 1.03 (inactive) | 0.995 (inactive) | 0.928 (inactive) |
| O=C1C=C(N(Cc2ccc(Cl)nc2)CC(F)F)CO1 | 0.968 | 1.01 | 0.997 | 0.923 | 1.02 (inactive) | 1.15 (inactive) | 1.1 (inactive) | 0.94 (inactive) | 1 (inactive) | 0.933 (inactive) | 1.01 (inactive) | 1.15 (inactive) |
| CCCCCC[C@H]1C(=O)O[C@H](C)[C@H](NC(=O)c2cccc(NC=O)c2O)C(=O)O[C@@H](C)[C@@H]1OC(=O)CC(C)C [Antimycin A] | 1.09 | 1.03 | 1.02 | 1.15 | 0.994 (inactive) | 0.974 (inactive) | 1.04 (inactive) | 0.99 (inactive) | 0.98 (inactive) | 1.03 (inactive) | 1.01 (inactive) | 0.975 (inactive) |
| NCC1(CC(=O)O)CCCCC1 [Gabapentin] | 1.14 | 1.15 | 1.03 | 1 | 1.04 (inactive) | 0.986 (inactive) | 1.03 (inactive) | 1.03 (inactive) | 1 (inactive) | 1.02 (inactive) | 0.985 (inactive) | 1.07 (inactive) |
| CC(=O)OC1CN2CCC1CC2 (configuration not stated) [Aceclidine hydrochloride] | 1.15 | 1.09 | 1.01 | 1.13 | 0.864 (inactive) | 1.02 (inactive) | 1.03 (inactive) | 1.02 (inactive) | 0.959 (inactive) | 0.951 (inactive) | 1.02 (inactive) | 1.01 (inactive) |
| COc1cc2c(c(OC)c1OC)-c1ccc(OC)c(=O)cc1[C@@H](NC(C)=O)CC2 [Colchicine] | 0.992 | 1.02 | 0.975 | 1.16 | 1.06 (inactive) | 1.02 (inactive) | 0.889 (inactive) | 1.04 (inactive) | 1.02 (inactive) | 1.04 (inactive) | 0.983 (inactive) | 0.829 (inactive) |
| CC(=O)O[C@H]1CC[C@@]2(C)C(=CC[C@@H]3[C@@H]2CC[C@]2(C)C(=O)CC[C@@H]32)C1 [Dehydroisoandosterone 3-acetate] | 0.905 | 1.04 | 0.994 | 1.08 | 1.02 (inactive) | 0.937 (inactive) | 1.04 (inactive) | 1.08 (inactive) | 1.04 (inactive) | 1.01 (inactive) | 1.01 (inactive) | 1.04 (inactive) |
| N#Cc1sc2c(=O)c3ccccc3c(=O)c=2sc1C#N | 1.14 | 1.02 | 0.963 | 1.01 | 0.994 (inactive) | 0.877 (inactive) | 0.906 (inactive) | 1.02 (inactive) | 1.01 (inactive) | 1.02 (inactive) | 0.992 (inactive) | 0.827 (inactive) |
| CNC(=O)CSP(=S)(OC)OC | 0.992 | 1.06 | 1 | 0.99 | 1.07 (inactive) | 1.01 (inactive) | 1.13 (inactive) | 0.998 (inactive) | 0.888 (inactive) | 1.01 (inactive) | 1.12 (inactive) | 1.43 (inactive) |
| CC(C)(C)NCC(O)c1ccccc1Cl (configuration not stated) [Tulobuterol Hydrochloride] | 0.953 | 0.972 | 0.966 | 1.11 | 0.972 (inactive) | 1 (inactive) | 1.01 (inactive) | 1.02 (inactive) | 1.02 (inactive) | 0.993 (inactive) | 1.01 (inactive) | 1.03 (inactive) |
| CCc1nn(C)c(C(=O)NCc2ccc(Oc3ccc(C)cc3)cc2)c1Cl | 0.969 | 1.02 | 1.01 | 1.17 | 0.963 (inactive) | 0.927 (inactive) | 1.02 (inactive) | 0.947 (inactive) | 1 (inactive) | 1.01 (inactive) | 0.998 (inactive) | 1.04 (inactive) |
| C[C@]12COC(=O)C[C@@H]1CC[C@@H]1[C@@H]2CC[C@@]2(C)[C@H]1CC[C@]2(C)O [Oxandrolone] | 0.947 | 0.993 | 1.03 | 0.877 | 0.945 (inactive) | 0.945 (inactive) | 1.01 (inactive) | 0.974 (inactive) | 0.991 (inactive) | 1.02 (inactive) | 0.999 (inactive) | 1.06 (inactive) |
| CC1=NNC(=O)N(/N=C/c2cccnc2)C1 | 1.04 | 0.951 | 0.97 | 1.03 | 1.03 (inactive) | 1.02 (inactive) | 1.01 (inactive) | 0.906 (inactive) | 0.945 (inactive) | 1.08 (inactive) | 0.99 (inactive) | 1.02 (inactive) |
| CC(COc1ccc(Oc2ccccc2)cc1)Oc1ccccn1 (configuration not stated) | 1.06 | 0.987 | 1.01 | 0.945 | 1.02 (inactive) | 1.02 (inactive) | 1.06 (inactive) | 1.01 (inactive) | 1.03 (inactive) | 1.02 (inactive) | 1.02 (inactive) | 1.08 (inactive) |
| C[C@]12CCC(=O)C=C1CC[C@@H]1[C@@H]2C(=O)C[C@]2(C)C(=O)CC[C@@H]12 [Adrenosterone] | 1.1 | 1.04 | 1.01 | 1 | 0.94 (inactive) | 1.02 (inactive) | 1.07 (inactive) | 1.09 (inactive) | 0.998 (inactive) | 1.01 (inactive) | 1.02 (inactive) | 1.07 (inactive) |
| c1ccc2c(c1)Nc1ccccc1S2 [Phenothiazine] | 1.09 | 0.906 | 0.937 | 1.02 | 0.931 (inactive) | 0.995 (inactive) | 1.01 (inactive) | 0.944 (inactive) | 0.953 (inactive) | 1.03 (inactive) | 0.973 (inactive) | 0.974 (inactive) |
| CC(C)=CC1C(C(=O)OCc2cccc(Oc3ccccc3)c2)C1(C)C (configuration not stated) [Phenothrin] | 0.963 | 1.02 | 1.05 | 1.06 | 0.924 (inactive) | 1.02 (inactive) | 1.05 (inactive) | 1.07 (inactive) | 1.02 (inactive) | 1.03 (inactive) | 1.01 (inactive) | 1.06 (inactive) |
| C[N+]1(C)[C@@H]2CC[C@H]1C[C@@H](OC(=O)C(CO)c1ccccc1)C2 (some centres not stated) [Methylatropine nitrate] | 0.875 | 0.835 | 0.989 | 0.97 | 0.978 (inactive) | 0.99 (inactive) | 1 (inactive) | 0.932 (inactive) | 1.02 (inactive) | 1.07 (inactive) | 1.01 (inactive) | 0.956 (inactive) |
| COc1ccc(CN2CCNCC2)c(OC)c1OC [Trimetazidine dihydrochloride] | 0.945 | 0.975 | 0.973 | 1.15 | 1.12 (inactive) | 1.05 (inactive) | 1.03 (inactive) | 0.973 (inactive) | 1.02 (inactive) | 1.01 (inactive) | 0.971 (inactive) | 1.03 (inactive) |
| C=CC(N)=O [Acrylamide] | 0.971 | 0.969 | 0.977 | 0.973 | 0.995 (inactive) | 1.03 (inactive) | 0.999 (inactive) | 0.967 (inactive) | 0.987 (inactive) | 1.04 (inactive) | 0.972 (inactive) | 1.03 (inactive) |
| CCN(CC)CCOC(=O)C(O)(c1ccccc1)c1ccccc1 [Benactyzine hydrochloride] | 1.07 | 1.01 | 1.01 | 0.944 | 0.998 (inactive) | 0.997 (inactive) | 1.06 (inactive) | 1.02 (inactive) | 0.992 (inactive) | 0.986 (inactive) | 0.999 (inactive) | 1.07 (inactive) |
| CSc1nc(NC(C)C)nc(NC(C)C)n1 | 0.932 | 1.01 | 1.02 | 0.973 | 0.971 (inactive) | 0.943 (inactive) | 0.955 (inactive) | 0.946 (inactive) | 1.04 (inactive) | 1.01 (inactive) | 1.03 (inactive) | 1 (inactive) |
| COP(=O)(NC(C)=O)SC (configuration not stated) | 1.04 | 0.98 | 1.02 | 1.04 | 1 (inactive) | 1.02 (inactive) | 1 (inactive) | 1.02 (inactive) | 1 (inactive) | 1.02 (inactive) | 0.997 (inactive) | 1 (inactive) |
| C#C[C@]1(O)CC[C@H]2[C@@H]3CCC4=CC(=O)CCC4=C3C=C[C@@]21CC [Gestrinone] | 1.02 | 0.985 | 0.996 | 1.04 | 0.947 (inactive) | 1.03 (inactive) | 1.16 (inactive) | 0.88 (inactive) | 0.96 (inactive) | 0.913 (inactive) | 1.03 (inactive) | 1.18 (inactive) |
| Nc1ccncc1 [Dalfampridine] | 0.947 | 0.992 | 1.02 | 0.985 | 0.957 (inactive) | 1 (inactive) | 1 (inactive) | 0.968 (inactive) | 0.989 (inactive) | 0.957 (inactive) | 1 (inactive) | 0.991 (inactive) |
